High-throughput results (PubChem)
Sampled rows, rich in hits. Any-hit rate of the full collection: about 2.3%.
GLD-1 RNA inh: GLD-1/TGE RNA complex disruptors, primary screen, biochemical, fluorescence polarization | Female germline-specific tumor suppressor gld-1 (Caenorhabditis elegans), Q17339 | purified GLD-1 + fluorescein TGE RNA | inhibition, % at 5.96 µM | 320,000 compounds, 0.44% hits | AID 2280, 2010;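 active means percent inhibition above a per-plate cutoff, the plate mean of test compounds plus 3 SD, cut at about 30% in these data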;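 further: 0% = DMSO wells with GLD-1 and probe and 100% = wells lacking GLD-1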
MCL1 BIM primary: inhibitors of MCL1 binding to BIM-BH3, primary screen, biochemical, fluorescence polarization; Induced myeloid leukemia cell differentiation protein Mcl-1 (Homo sapiens), Q07820; GST-MCL1 / FITC-Bim-BH3 fluorescence polarization; inhibition, % at 10.9 µM; 320,000 compounds, 0.68% hits;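 active means inhibition above the mean inhibition of all tested compounds plus 3 SD, set per campaign, cut at about 40% in these data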;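 further: 0% = DMSO wells and 100% = unlabeled Bim-BH3 peptide control; higher means more loss of mP so more displacement of Bim peptide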
Target sequence (Q07820 whole entry, looked up): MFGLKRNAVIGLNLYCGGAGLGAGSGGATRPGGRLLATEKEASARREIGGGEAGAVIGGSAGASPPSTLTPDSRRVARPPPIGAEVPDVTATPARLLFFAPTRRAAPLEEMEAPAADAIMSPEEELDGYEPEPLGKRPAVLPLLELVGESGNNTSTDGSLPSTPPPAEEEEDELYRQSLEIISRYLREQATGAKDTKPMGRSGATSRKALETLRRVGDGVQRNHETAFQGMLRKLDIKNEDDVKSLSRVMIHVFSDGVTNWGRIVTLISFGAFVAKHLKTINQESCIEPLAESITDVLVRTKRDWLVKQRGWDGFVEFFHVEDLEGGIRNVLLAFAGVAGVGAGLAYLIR
Mcl-1 Bim block: inhibitors of Bim peptide binding to Mcl-1, primary screen, biochemical, bead-based flow cytometry, multiplex | Induced myeloid leukemia cell differentiation protein Mcl-1 (Homo sapiens), Q07820 | Bim peptide-Mcl-1 binding | inhibition, % at 10 µM | 190,000 compounds, 0.1% hits | AID 1009, 2008; in the data active means inhibition above about 40%;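 further: 0% = no compound tracer wells and 100% = peptide blocker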
Mcl1-Noxa inh: Mcl-1/Noxa binding inhibitors, primary screen, biochemical, TR-FRET, 1536-well. 220,000 compounds, 1.5% hits. TR-FRET Mcl-1/Noxa peptide binding, 2 h. inhibition, % at 21.7 µM;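 active means compounds that cut the protein-peptide binding signal by more than 50% relative to plate controls in a single-dose test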;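 further: His-tagged Mcl-1 with rhodamine Noxa BH3 peptide and terbium anti-His antibody; 0% = Mcl-1 plus Noxa peptide wells and 100% = peptide-only wells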
Mcl1-Bid inh: Mcl-1/Bid binding inhibitors, primary screen, biochemical, TR-FRET, 1536-well. 220,000 compounds, 0.97% hits. inhibition, % at 21.7 µM. Induced myeloid leukemia cell differentiation protein Mcl-1 (Homo sapiens), Q07820. TR-FRET Mcl-1/Bid-Dy647 peptide binding;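 active means compounds that cut the binding signal by more than half at the single screening dose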;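 further: His-tagged Mcl-1 with europium anti-His antibody binding Bid BH3 peptide; 0% = Mcl-1 plus peptide wells and 100% = peptide-only wells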
Bcl-xL primary: inhibitors of human Bcl-xL, primary screen, biochemical, fluorescence polarization, HTS. inhibition, % at 10.9 µM. AID 2129, 2009. 320,000 compounds, 0.7% hits. GST-Bcl-xL / FITC-Bim BH3 peptide fluorescence polarization;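 active means inhibition above the mean of all tested compounds plus 3 SD, cutoff set per campaign, cut at about 30% in these data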;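 further: 0% = DMSO wells and 100% = unlabeled Bim-BH3 peptide competitor; inhibitors lower millipolarization by displacing the labeled peptide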
Target sequence (Q07817 whole entry, looked up): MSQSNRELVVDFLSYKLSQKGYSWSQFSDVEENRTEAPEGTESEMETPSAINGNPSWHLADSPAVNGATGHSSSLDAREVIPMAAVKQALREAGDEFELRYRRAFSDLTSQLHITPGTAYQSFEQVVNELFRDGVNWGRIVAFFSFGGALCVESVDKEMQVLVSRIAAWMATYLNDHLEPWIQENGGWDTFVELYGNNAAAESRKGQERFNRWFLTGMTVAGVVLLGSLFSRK
Numbers without * were called inactive; x = no result shown.

SMILES | GLD-1 RNA inh | MCL1 BIM primary | Mcl-1 Bim block | Mcl1-Noxa inh | Mcl1-Bid inh | Bcl-xL primary
CCCOC(=O)c1cc(-c2ccc(/C=C3/C(=O)N(C)C(=O)C(C#N)=C3C)o2)ccc1Cl | 6 | -32 | x | x | x | -24
CC(=O)Nc1ccc(S(=O)(=O)N2CCC(C(=O)NCc3ccncc3)CC2)cc1 | 3 | 3 | x | x | x | 6
O=S(=O)(c1ccc2ccccc2c1)N1CCN(c2ccc(O)cc2)CC1 | 6 | x | x | x | x | x
CN(C)CC(O)CN(c1ccccc1)c1ccccc1 (centres undefined) | -4 | 8 | x | 8 | 98* | 2
COC(=O)/C=C1/SC(=Nc2ccc(C)cc2C)NC1=O | 4 | 3 | 0 | 21 | 98* | 5
Cc1cc(C2C(C#N)=C(N)OC3=C2C(=O)CCC3)c(C)s1 (centres undefined) | -1 | 5 | -2 | 8 | -1 | 1
O=c1oc2ccccc2c(O)c1/C=C1\C=Nc2ccccc21 | -19 | -26 | 0 | 78* | -53 | -8
Clc1cncc(Cl)c1NNc1c2ccccc2nc2ccccc12 | 11 | 4 | -6 | 58* | -9 | 10
Cc1ccc(C(=O)NCC(=O)OC(C)C(=O)Nc2ccc(N(C)C)cc2)cc1C (centres undefined) | 5 | -2 | 1 | 71* | -60 | 4
O=C(NCc1ccc(Cl)cc1)C(=O)N/N=C/c1ccc(Br)cc1 | -1 | 1 | -3 | -11 | 2 | 4
O=C(c1cccc(N2C(=O)c3ccccc3C2=O)c1)N1CCCCCC1 | 0 | 0 | -1 | 8 | -9 | -1
O=C(O)c1c[nH]c2c(C(F)(F)F)cccc2c1=O | -4 | 0 | -1 | 7 | 53* | 1
O=C(CN(C(=O)c1csnn1)c1ccccc1C(F)(F)F)NC1CCCCC1 | 5 | 12 | x | x | x | 11
CCC1=C/C(=C/N(C)c2ccccc2)C(=O)S1 | 29 | 31 | -57 | 8 | -95 | 31*
CCc1nc2ccc(C(=O)NCCc3ccco3)cc2nc1CC | 1 | -2 | x | x | x | 7
O=C1CCCC2=C1C(c1cn(-c3ccccc3)nc1-c1cccs1)c1c([nH]c(=O)[nH]c1=O)N2 (centres undefined) | -1 | 11 | 0 | 62* | 50 | 1
Cc1cc(/C=c2\sc3nc4ccccc4n3c2=O)c(C)n1-c1ccc(C(=O)O)cc1 | x | x | 0 | 65* | -12 | x
COCCOC(=O)C1=C(C)NC(=O)NC1c1c(Cl)nc2c(C)cccn2c1=O (centres undefined) | 8 | 35 | -15 | 8 | -23 | 32*
O=C(CC1SC2=NCCN2C1=O)Nc1ccc(Cl)cc1 (centres undefined) | 6 | 2 | -1 | -2 | -21 | 3
C#CCOCCOCCOCCNc1nc(N2CCN(C(=O)[C@H](CCCCN)n3cc([C@@H](N)CC(C)C)nn3)CC2)nc(N2CCN(C(=O)[C@H](Cc3cc4ccccc4[nH]3)n3cc([C@@H](N)Cc4ccc(O)cc4)nn3)CC2)n1 | 7 | -2 | 1 | 37 | 60* | 0
COc1ccccc1N1C(=N)S/C(=C\c2ccc(-c3ccccc3C(=O)O)o2)C1=O | -25 | -8 | 2 | 53* | -27 | -3
COc1ccc2c(c1)c1nc3ccccc3nc1n2CCn1c(=O)oc2ccccc21 | 3 | -1 | -2 | 21 | 37 | 4
O=S(=O)(Nc1ccc(N2CCCCC2)cc1)c1ccc(F)c(F)c1 | 6 | 2 | 5 | 51* | -41 | 3
COCCn1c(SCC(=O)Nc2ccccc2C)nc2c(oc3ccccc32)c1=O | 17 | 11 | -4 | 5 | 54* | 4
O=C(O)Cn1c(-c2cscn2)nc2ccccc21 | -2 | 11 | 0 | 9 | -2 | 3
SMILES | GLD-1 RNA inh | MCL1 BIM primary | Mcl-1 Bim block | Mcl1-Noxa inh | Mcl1-Bid inh | Bcl-xL primary
O=C(NNCc1ccc(O)cc1)c1ccccc1Cl | -3 | 3 | x | x | x | 5
CCOc1ccc2c(c1)C(=O)c1cc(OCC(=O)O)ccc1-2 | 1 | 0 | x | 1 | -12 | 4
CC(C)(C)C(CN1CCCC1)OC(=O)c1ccccc1 (centres undefined) | 1 | 4 | x | x | x | 3
c1ccc(CN=C2NN=C(c3cc4ccccc4o3)CS2)cc1 | -3 | 1 | 0 | 93* | -34 | 7
Cc1ccc(/C=C2\SC(=S)N(C3CCS(=O)(=O)C3)C2=O)o1 (centres undefined) | 1 | 14 | 7 | -6 | -59 | 5
COc1ccc(CN2C(=O)C(C)=C(C)C2OC)cc1 (centres undefined) | 9 | 2 | x | x | x | 3
CCOC(=O)c1sc2nc(N3CCOCC3)c3c(c2c1N)CCCC3 | 4 | -6 | 3 | 0 | -23 | -6
O=c1nc(/C=C/c2cc([N+](=O)[O-])ccc2Cl)cc(C(F)(F)F)[nH]1 | -1 | 8 | 2 | 13 | 2 | 8
CCOc1ccc(NC(=O)CN(C)C(=O)C2CCN(C(=O)c3ccc(Cl)cc3)CC2)cc1OCC | 3 | 0 | x | x | x | 8
CC(C)c1nc2sc3c(=O)[nH]c(=S)[nH]c3c2c2c1CCCC2 | 5 | 7 | x | 57* | -172 | 11
COc1ccc(C(=O)NC(=S)Nc2ccc3[nH]c(=O)[nH]c3c2)c(OC)c1 | -2 | 11 | x | x | x | 11
COC(=O)[C@@]1(Cc2ccccc2)[C@H]2c3cc(C(=O)N4CCCC4)n(CCSCCO)c3C[C@H]2CN1C(=O)c1ccccc1 | 5 | 1 | -2 | 101* | -13 | 7
COCCCn1c(=NC(=O)c2ccncc2)c(C#N)cc2c(=O)n3cccc(C)c3nc21 | 19 | 39 | 0 | 6 | 27 | 41*
CCOC(=O)c1sc(NC(=O)CSc2nnc(-c3ccco3)n2CC)c(C(=O)OCC)c1C | -4 | 9 | -3 | 64* | 6 | 6
C=CCN1C(=O)/C(=C2/Sc3ccc(OC)cc3N2C)SC1=Nc1cccc(O)c1 | -2 | -9 | -1 | 58* | 54* | -10
